Screens from PubChem.
This is a sample that favours compounds with a hit; in the whole collection about 2.5% have one here.
ASK1 primary – inhibitors of human ASK1 kinase; AID 1159602; AlphaScreen MKK6 phosphorylation by ASK1, luminescence; inhibition, % at 7.44 µM; actives 0.99% (n = 22,000); Q99683; in the data active = inhibition above about 35%;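 also: 0% = median of compound wells and 100% = no enzyme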
ULK1 inh – inhibitors of human ULK1 kinase | AlphaScreen Atg13 phosphorylation by ULK1, luminescence | O75385 | inhibition, % at 5.96 µM | actives 1.9% (n = 30,000) | AID 1259251; in the data active = inhibition above about 43%;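 also: 0% = median of compound wells and 100% = no enzyme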
Numbers without * were called inactive; · = no result shown.

SMILES	ASK1 primary	ULK1 inh
Cn1cc(-c2ccc3cnc(Nc4ccc(-n5cnc(N6CCOCC6)n5)cc4)cc3c2)cn1	11.3	73.7*
O=C(O)c1cc(O)c2c(c1)[C@@H]([C@H]1c3cc(C(=O)O)cc(O)c3C(=O)c3c(O[C@H]4O[C@H](CO)[C@@H](O)[C@H](O)[C@H]4O)cccc31)c1cccc(O[C@H]3O[C@H](CO)[C@@H](O)[C@H](O)[C@H]3O)c1C2=O	·	67.3*
O=C(Nc1ccc2[nH]ncc2c1)C(O)c1ccc(Cl)cc1 (stereo not drawn)	-14.5	9.3
N#Cc1cc(-c2ccnc(Nc3cccc(CN4CCCCC4)c3)n2)cc(N2CCOCC2)c1	31.8	79.2*
CCOc1cc(/C=N/N2C(=O)C3C(C2=O)C2C=CC3C23CC3)ccc1O (stereo not drawn)	·	5.2
Cc1cc(Nc2ccc(N3CCOCC3)cc2)nc(NCc2cccnc2)n1	-4.1	14.4
CC(=O)Nc1ccc(Nc2ccnc(-c3ccc(N4CCOCC4)nc3)n2)cc1	2.2	38.1
O=C(NC1CC1)c1ccc(-c2ccccc2)s1	8.3	-0.1
CC(=O)Nc1ccc(Nc2nc(NC3CCC(O)CC3)nc3c2ncn3C(C)C)cc1 (stereo not drawn)	9.3	61.8*
O=C(NCCOc1ccccc1)c1cccc(NC2CCN(Cc3ccccc3)CC2)n1	1.8	-2.0
N#Cc1ccc(Nc2nccc(-c3cncc(N4CCOCC4)c3)n2)cc1	24.4	1.4
CCCOc1ccnc2c1c(=O)n(Cc1cccnc1)c(=O)n2C	·	12.9
Cc1ncn(-c2ccc(N(c3ncc4cccc(-c5cnn(C(C)C)c5)c4n3)C(C)C)cc2)n1	-2.8	91.5*
CC(=O)Nc1ccc(Nc2cc(Nc3ccncn3)ncn2)cc1	10.7	62.3*
CC(C)NC1CCC(Nc2cc(Nc3ccccc3C(N)=O)c(C(F)(F)F)cn2)CC1 (stereo not drawn)	11.9	29.5
COc1ccc(CC(=O)Nc2cc(Nc3ccccc3NC(C)=O)c(C(F)(F)F)cn2)cc1	6.8	41.2
O=C(NCCN1CCOCC1)c1csc(N2CCN(Cc3ccc4c(c3)OCO4)CC2)n1	-2.0	0.4
COc1ccc(CCNC(=O)c2csc(Nc3ccc(N4CCOCC4)cc3)n2)cc1	3.0	4.2
COc1cc(Nc2nc(-c3ccc(C(N)=O)cc3)nc3c2ncn3-c2ccsc2)cc(OC)c1OC	1.1	-7.3
CCC(NC(C)C)C(O)c1ccc(O)c(O)c1 (stereo not drawn)	·	8.2
O=C(NCC(O)c1ccc(Cl)cc1)c1cccc(-c2ccc3cnccc3c2)c1 (stereo not drawn)	7.6	-4.6
O=C1CCCN1CCCNc1nc(Nc2ccncn2)nc2c1ncn2-c1ccccc1	-7.2	-0.2
CN1CCN(CCNC(=O)c2cccnc2-n2ncc3cc(Nc4c(Cl)cccc4Cl)ccc32)CC1	-15.4	32.4
Cc1cnc(Nc2ccccc2)nc1Nc1ccc(N2CCOCC2)cc1	28.1	29.5
O=S(=O)(O)c1cc(I)c(O)c2ncccc12	·	45.1*
SMILES	ASK1 primary	ULK1 inh
c1ccc(OCCNc2nc(Nc3ccc(-n4ccnc4)cc3)nc3nc[nH]c23)cc1	-9.9	52.9*
COc1ccc(C(=O)c2oc3ccc(NC(=O)c4ccc(OC)c(OC)c4)cc3c2C)cc1	·	2.8
CCN(CC)C(=O)C1CCCN(c2ncc(C(=O)Nc3ccc(N4CCOCC4)cc3)s2)C1 (stereo not drawn)	-14.6	48.5*
Fc1cc(-c2nc(Nc3cccc(Cn4ccnc4)c3)ncc2F)cc(N2CCOCC2)c1	19.8	79.3*
Cn1cnnc1-c1ccc(Nc2nccc(-c3cncc(N4CCOCC4)c3)n2)cc1	6.6	58.3*
Nc1cccc(-c2ccc(C(=O)NC3CCN(Cc4ccccc4)CC3)s2)c1	-11.9	1.1
O=C(NCCN1CCOCC1)c1cccc(-n2ncc3cc(Nc4ccccc4F)ccc32)c1	-9.4	-31.1
OC1CCC(Nc2nc(NCc3cccc(C(F)(F)F)c3)c3[nH]cnc3n2)CC1 (stereo not drawn)	-1.4	9.1
CCCNc1cc(N2CCC(N3CCOCC3)CC2)ncn1	-4.8	-5.5
CC(C)c1cc(C(C)C)c(CC(=O)NS(=O)(=O)Oc2c(C(C)C)cccc2C(C)C)c(C(C)C)c1	·	85.2*
O=C(NC1CC1)c1ccc(-c2cc(C(=O)NC3CC3)ccn2)cc1	-19.9	4.1
CN1CCN(c2ccc(NC(=O)c3cccc(-n4cc(NC(=O)Cc5ccccc5)cn4)c3)cc2)CC1	-3.0	2.8
O=C(C1CCC(Nc2nccc(-c3ccc4nc(C5CC5)[nH]c(=O)c4c3)n2)CC1)N1CCCC1 (stereo not drawn)	-5.7	23.2
O=C(Cc1cn(-c2ccc(NCCCN3CCCC3=O)nn2)c2ccccc12)Nc1ccc(Oc2ccccc2)cc1	16.4	-12.9
Cc1nc2cc(-c3ccnc(Nc4cccc(C(=O)NC(C)C)c4)n3)ccc2c(=O)n1C1CC1	-2.0	9.2
Cc1cncc2c(S(=O)(=O)N3CCCN(C(=O)CN)C[C@@H]3C)cccc12	4.0	7.4
O=C1CCCN1CCn1cnc2c(Nc3ccccc3)nc(N3CCN(Cc4ccc5c(c4)OCO5)CC3)nc21	18.2	-11.6
CCN1C(=O)C(C)(C)COc2ccc(NC(=O)Cc3cccc(C)c3)cc21	·	-12.7
COCCNc1cc(-c2cncc(-c3ccccc3)c2)nc(C)n1	·	5.7
COc1cc(N2CCOCC2)ccc1Nc1cc(Nc2cccc3c2C(=O)N(C)C3)c(C(F)(F)F)cn1	-0.6	15.6
CCOc1cc(/C=N\NC(=O)c2n[nH]c3c2CCCC3)ccc1O	·	44.4*
Nc1cccc(-c2nc(Nc3ccc(Oc4ccccc4)cc3)c3ncn(C4CCCCC4)c3n2)c1	11.2	3.4
Cn1cc(-c2cccc3nc(Nc4ccc(-n5cnc(N6CCOCC6)n5)cc4)ncc23)cn1	9.1	15.2
CS(=O)(=O)Nc1ccc(-c2ccnc(Nc3ccc(N4CCC(O)CC4)cc3)n2)cc1	-15.7	74.5*
COc1cccc(CNC(=O)Nc2ccc(-c3ccnc4nc[nH]c34)cc2)c1	-22.4	1.0
SMILES	ASK1 primary	ULK1 inh
O=C(O)CCCC[C@H]1SC[C@H]2NC(=O)N[C@H]21	·	100.0*
O=C(Nc1ccc(N2CCOCC2)cc1)c1ccnc(Nc2ccncc2)c1	-22.4	48.7*
C[N+](C)(C)CCOC(c1ccccc1)c1ccccc1	·	81.8*
Cn1nccc1Nc1cc(C(=O)Nc2ccc(N3CCOCC3)cc2)ccn1	19.8	8.5
Cc1cc(NCc2ccccc2)nc(-c2ccc(C(N)=O)cc2)n1	2.0	-7.1
c1cc(-c2cncc(N3CCOCC3)c2)nc(Nc2ccc3c(c2)OCCO3)n1	17.6	3.9
N[C@H]1CCC[C@H](C(=O)Nc2ccc3cnccc3c2)C1	-2.0	75.0*
O=C1CCCN1CCCNc1nc(Nc2ccc(N3CCOCC3)cc2)nc2nc[nH]c12	3.3	53.8*
CC(=O)N1CCN(CCNC(=O)c2cccc(-n3ncc4cc(Nc5cccc(C)c5Cl)ccc43)c2)CC1	-15.8	-31.6
O=C(NCc1ccccc1)c1cnc(-c2csc3ccccc23)s1	-10.4	-1.8
Fc1cnc(Nc2ccc(CN3CCCCC3)cc2)nc1-c1cc(N2CCOCC2)cc(C(F)(F)F)c1	7.7	-13.6
O=C1CCCN1CCn1cnc2c(Nc3ccc(Oc4ccccc4)cc3)nc(N3CCOCC3)nc21	4.8	-21.0
Oc1ccc(CCNc2nc(Nc3cnccn3)nc3c2ncn3C2CCCCC2)cc1	-30.1	44.1*
O=C(NCc1ccccc1)c1ccc2cncc(-c3ccccc3)c2n1	·	73.6*
Cn1nccc1Nc1ncc(C(=O)NC2CC2)s1	-4.7	6.7
COc1nc(Nc2ccccc2)nc(-c2cccc(C(C)=O)c2)n1	-1.2	2.8
NC(=O)c1ccccc1Nc1cc(NC(=O)Cc2ccc3c(c2)OCO3)ncc1C(F)(F)F	18.9	-22.6
Oc1c(I)cc(I)c2cccnc12	·	51.1*
